Results published in PubChem BioAssay.
Values without a mark were called inactive. No rule for the calls is given here.

The compounds below were run against Pantothenate synthetase (Mycobacterium tuberculosis (strain ATCC 25618 / H37Rv)) (UniProt P9WIL5) (assay: Coupled enzyme confirmation of inhibitors against recombinant Mtb PanC (AID 375;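 also: 0% = full reaction with vehicle and 100% = no enzyme background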)). Conditions: coupled enzyme assay; at 10 µM, stronger effect = higher value.
Chain of Pantothenate synthetase (Mycobacterium tuberculosis (strain ATCC 25618 / H37Rv)) (P9WIL5 whole entry, looked up): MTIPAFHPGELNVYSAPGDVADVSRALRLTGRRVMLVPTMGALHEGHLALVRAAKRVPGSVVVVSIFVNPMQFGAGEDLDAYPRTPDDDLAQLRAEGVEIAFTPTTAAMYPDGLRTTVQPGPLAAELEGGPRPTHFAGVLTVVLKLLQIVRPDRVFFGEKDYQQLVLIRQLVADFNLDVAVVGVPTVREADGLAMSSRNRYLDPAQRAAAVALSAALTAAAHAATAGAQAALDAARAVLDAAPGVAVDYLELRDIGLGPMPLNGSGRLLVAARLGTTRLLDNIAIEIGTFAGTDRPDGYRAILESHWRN

Compound	inhibition
COC(=O)c1ccc(CSc2nnnn2Cc2ccccc2)cc1	0%
O=C(CSc1nc2ccccc2o1)N1CCN(C(=O)c2ccco2)CC1	0%
CC(C)C(c1nnnn1C1CCCC1)N1CCCc2ccccc21 (centres undefined)	0%
C(=C\c1ccccc1)/CSc1nnc(-c2ccccn2)n1Cc1ccco1	5%
COc1ccccc1NC(=O)N(Cc1ccco1)Cc1cc2c(C)ccc(C)c2[nH]c1=O	0%
CCCCNC(=O)c1c(C)cc(=O)oc1C	9%
O=C(CCN1C(=O)C2C3C=CC(C3)C2C1=O)N1CCN(c2ccccc2Cl)CC1 (centres undefined)	3%
CCC(Sc1ccc2nnc(-c3ccc(F)cc3)n2n1)C(=O)OC (centres undefined)	0%
Cc1ccc2nc(C3CCN(CC(=O)N4CCCCCC4)CC3)[nH]c2c1	0%
Cc1nn(CC(O)Cn2c3c(c4ccccc42)CCN(C)C3=O)c(C)c1Br (centres undefined)	7%
CN(c1ccc(OCc2nnc(-c3ccccc3)o2)cc1)S(=O)(=O)c1ccccc1	0%
Cc1[nH]c(=O)[nH]c(=O)c1S(=O)(=O)N1CCCC(C(=O)NCc2ccco2)C1 (centres undefined)	5%
Cn1c(=O)c2c(nc(SCCCO)n2Cc2ccccc2Cl)n(C)c1=O	3%
Cc1cc(S(=O)(=O)N2CCN(c3ncccn3)CC2)ccc1-n1cnnn1	1%
CC(C)c1ccc(CNc2ccc(N3CCOCC3)cc2)cc1	2%
COc1ccc(-n2c(SCC#N)nc3ccccc3c2=O)cc1	1%
CS(=O)(=O)N1CCCC(C(=O)NCc2ccccc2Cl)C1 (centres undefined)	0%
O=C(Nc1ccc(F)cc1)c1cccc2c1C(=O)N(Cc1ccccn1)C2	0%
COc1ccc2cc(C(c3nnnn3C(C)(C)C)N3CCc4ccccc4C3)c(=O)[nH]c2c1 (centres undefined)	11%
CCn1c(SCC(=O)C(C)(C)C)nnc1-c1cnccn1	0%

Compound	inhibition
Cc1c(NC(=O)CN2c3cccc4cccc(c34)S2(=O)=O)c(=O)n(-c2ccccc2)n1C	0%
O=C1CC(c2cccc(Cl)c2)CC(O)=C1C=NCCCO (centres undefined)	9%
O=C(NCCCN1CCOCC1)c1cc(-c2ccc(O)cc2)on1	0%
CC(=O)N1CCc2cc(S(=O)(=O)NCCC(=O)NC3CCCc4ccccc43)ccc21 (centres undefined)	0%
COc1ccc(C(=O)Cn2nnc(-c3cccs3)n2)cc1	0%
CC(=O)OC(C(=O)NC1CCCCC1)c1ccncc1 (centres undefined)	10%
CN(c1cccc(NC(=O)COc2ccccc2)c1)S(C)(=O)=O	6%
COC(=O)Cn1ncc2c(C)n(Cc3ccccc3)c(C)c2c1=O	2%
NC(=O)CSc1nnc(-c2cnccn2)n1-c1ccccc1	0%
CCCC1CC(C)(C(=O)Cn2[nH]c(=O)ccc2=O)OC1=O (centres undefined)	10%
c1cncc(-c2nnc3sc(-c4ccco4)nn23)c1	0%
Cc1ccc(-c2cc(C(F)F)nc(NCC3CCCO3)n2)cc1 (centres undefined)	3%
COc1ccc(Nc2ncnc3c2cnn3-c2ccccc2)cc1OC	1%
CSc1ccccc1NC(=O)C1CCCO1 (centres undefined)	7%
Cc1cc(NC(=O)CSc2nc(C3CC3)nc3sc4c(c23)CCC(C)C4)no1 (centres undefined)	6%
FC(F)(F)c1cccc(N2CCN(Cc3cccnc3)CC2)c1	4%
Cc1ccccc1CSCC(=O)c1c(N)n(C)c(=O)n(C)c1=O	2%
O=C1Nc2ccccc2OC1CC(=O)N1CCCC1 (centres undefined)	0%
Cc1nc(NC2=NCN(CCN3CCOCC3)CN2)nc2c(C)cccc12	0%
